Only a selection was taken, and hits are over-represented in it overall.
RBX1-CUL1 inh – blocks human RBX1-Cullin-1 di-ubiquitin formation. P62877+Q13616. in vitro K48 di-Ub FRET, acceptor:donor ratio, 45 min. inhibition, % at 10 µM. 140,000 compounds, 0.6% hits. AID 1347404; in the data active means inhibition above about 25%
Target sequence (P62877 whole entry, looked up): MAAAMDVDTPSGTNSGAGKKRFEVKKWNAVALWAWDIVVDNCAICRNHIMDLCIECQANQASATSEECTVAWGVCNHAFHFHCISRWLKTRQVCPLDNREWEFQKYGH
Target sequence (Q13616 whole entry, looked up): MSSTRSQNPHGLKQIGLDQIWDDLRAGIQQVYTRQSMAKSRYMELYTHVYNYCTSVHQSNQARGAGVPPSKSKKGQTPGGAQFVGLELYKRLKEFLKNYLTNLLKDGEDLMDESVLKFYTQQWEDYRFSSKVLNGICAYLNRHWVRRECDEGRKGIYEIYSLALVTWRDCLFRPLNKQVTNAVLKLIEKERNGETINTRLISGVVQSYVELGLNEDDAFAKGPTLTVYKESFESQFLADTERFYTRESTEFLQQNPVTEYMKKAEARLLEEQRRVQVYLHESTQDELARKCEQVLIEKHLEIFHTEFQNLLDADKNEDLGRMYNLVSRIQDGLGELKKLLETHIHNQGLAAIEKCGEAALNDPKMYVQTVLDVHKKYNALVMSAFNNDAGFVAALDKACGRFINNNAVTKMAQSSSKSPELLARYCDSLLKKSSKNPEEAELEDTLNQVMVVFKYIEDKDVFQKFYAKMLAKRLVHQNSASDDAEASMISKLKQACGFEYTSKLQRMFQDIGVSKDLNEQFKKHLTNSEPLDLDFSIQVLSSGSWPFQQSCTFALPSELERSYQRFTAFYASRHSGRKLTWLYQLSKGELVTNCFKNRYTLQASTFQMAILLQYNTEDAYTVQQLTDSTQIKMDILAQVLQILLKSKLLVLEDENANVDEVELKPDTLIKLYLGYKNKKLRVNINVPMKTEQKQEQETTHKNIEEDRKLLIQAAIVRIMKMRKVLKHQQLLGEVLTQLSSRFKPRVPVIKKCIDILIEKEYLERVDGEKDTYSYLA
* hit, by the source's call.

SMILES	RBX1-CUL1 inh
O=C(Nc1ccc2cc3ccc(NC(=O)c4ccc(=O)oc4)cc3nc2c1)c1ccc(=O)oc1	39.8*
NCC(c1ccccc1)c1ccc(Cl)cc1Cl (centres undefined)	8.0
CCOc1cc(/C=C2\SC(=Nc3ccc(C)cc3)N(c3ccc(C)cc3)C2=O)ccc1O	6.3
O=C1CC(N2CCC3(CC2)OCCO3)C(=O)N1c1ccccc1 (centres undefined)	2.6
COc1ccccc1/C=C1/SC(=S)N(CCCCCC(=O)O)C1=O	14.9
O=C(OCCOc1ccccc1)c1ccc(-c2ccccc2)cc1	0.4
O=C(c1coc(COc2cccc3cnccc23)n1)N1CCCC1	0.7
Nc1cc(S(=O)(=O)O)c(N)c2ccc(S(=O)(=O)O)cc12	100.8*
CCOc1ccccc1C(c1c(C)[nH]n(-c2ccccc2)c1=O)c1c(C)[nH]n(-c2ccccc2)c1=O	45.6*
O=C(O)CSc1nnc2c(n1)OC1(CCCCC1)Nc1ccccc1-2	4.2
COc1cc(Br)cc(/C=C2/C(=O)NC(=O)N(c3cc(C)cc(C)c3)C2=O)c1O	5.3
O=S(=O)(NCc1ccc2c(c1)OCO2)c1cccc(F)c1	2.7
CC(C)C(C(=O)O)n1c(O)c(C=C2C=Nc3ccccc32)sc1=S (centres undefined)	25.3*
O=C1OC(C(O)c2ccc(Cl)cc2Cl)c2ccccc21 (centres undefined)	1.4
O=C1C[C@@H]2[C@@H](/C=C/[C@H](COc3cccc(Cl)c3)OC3CCCCO3)[C@H](OC3CCCCO3)C[C@@H]2O1 (some centres undefined)	-0.6
CC(=O)Nc1nc(SCc2ccccc2)n[nH]1	-1.7
COc1cccc(CNc2ccc(N3CCOCC3)cc2)c1OC	10.7
O=C1C(Br)=CC2=C(c3ccccc3C(=O)O)C3C=C(Br)C(=O)C(Br)C3OC2=C1Br (centres undefined)	116.6*
CCOC(=O)C1=C(C)N=c2s/c(=C\c3cccc(O)c3)c(=O)n2C1c1ccc(OC)c(OCC)c1 (centres undefined)	4.6
O=C1NC(=S)S/C1=C/c1ccc(F)cc1	16.4
CCOC(=O)c1c(NS(=O)(=O)c2cc(Cl)ccc2OC)sc2c1CCCC2	-2.4
CCC(=O)N(C)c1ccc2c(c1)nc1n2CCOC1	8.5
O=C(Nc1ccc(Cl)cc1Cl)c1nn2c(c1Cl)NC(c1cccs1)CC2C(F)(F)F (centres undefined)	1.9
CCc1noc(C)c1C(=O)NC(C)C1CC2CCC1C2 (centres undefined)	7.7
CCCC(=O)Nc1sc2c(c1C#N)CCCCCC2	-5.6
SMILES	RBX1-CUL1 inh
CC(C)Oc1ccccc1/C=C1\C(=O)NC(=S)N(c2cccc(F)c2)C1=O	-12.7
COC(=O)c1c(C)sc(-c2c(-c3cccc(Cl)c3)[nH]c3c2c(=O)[nH]c(=O)n3C)c1O	28.3*
OC(C#CC12CC3CC(CC(C3)C1)C2)c1ccccn1 (centres undefined)	12.4
CCOC(=O)c1c(C)sc(-c2c(-c3ccc(OC)c(F)c3)[nH]c3c2c(=O)[nH]c(=O)n3C)c1O	32.0*
CCOC(=O)N1CCN(Cc2ccc3c(c2)CN(C(=O)Cc2ccc4c(c2)OCO4)CCO3)CC1	5.0
O=C(O)CCN(CCC(=O)O)c1ccc2oc(=O)[nH]c2c1	9.8
COc1ccc(S(=O)(=O)Nc2cc(Sc3ncn[nH]3)c(O)c3ccccc23)cc1	96.8*
Fc1ccc(Nc2nc(Nc3ccc(F)cc3F)nc(N3CCOCC3)n2)cc1	-3.5
CCN(CC)CCn1c2ccccc2c2c(C)cc(=O)sc21	-0.3
O=C(C=C1SCCS1)/C=C/c1ccco1	5.4
O=C1C(=C2SCCS2)CC/C1=C\c1ccco1	73.5*
COC(=O)[C@H]1O[C@H](c2ccccc2)O[C@H]1c1ccccc1	1.5
Cc1ccc(-c2cc(C(=O)Nc3sc4c(c3C(N)=O)CCC(C(C)(C)C)C4)c3ccccc3n2)o1 (centres undefined)	-1.6
CCc1ccc(C2C(C(=O)c3ccc4c(c3)CC(C)O4)C(=O)C(=O)N2CCOC)cc1 (centres undefined)	14.8
COc1ccc(F)c(CC2(CCC(=O)NCCc3ccc(F)cc3)CCC(=O)N2)c1 (centres undefined)	4.5
O=[N+]([O-])c1ccc(Oc2cccn3cc(-c4ccccc4)nc23)nc1	-10.0
COc1ccc(-c2[nH]nc3c2C(c2ccoc2)C(C#N)C(=N)O3)cc1 (centres undefined)	-6.5
COc1cc(/C=C2\C(=O)NN(c3ccccc3)C2=O)cc(Br)c1OCCCOc1ccc(Cl)cc1	55.3*
Cc1cc(/C=C2\C(=O)N(C)C(=S)N(c3ccccc3)C2=O)c(C)n1-c1cccc(C(=O)O)c1	27.9*
Cc1cccc(C)c1NC(=O)CSc1nnc(CNC(=O)c2ccccc2F)n1C	2.3
COc1ccc(C(=O)C2C(=O)C(=O)N(CCN(C)C)C2c2ccc(OCc3ccccc3)cc2)cc1 (centres undefined)	-4.7
O=C(Nc1ccccc1)Oc1c(Cl)cc2oc(=O)sc2c1Br	16.0
COc1cc(C=C2C(=O)NC(=O)NC2=O)cc(I)c1OC	-0.1
O=C1/C(=C\c2ccco2)SC(=S)N1c1cccc(O)c1	9.1
COc1ccccc1Cc1nc(C2CCN(C)CC2)cc(=O)[nH]1	10.7
SMILES	RBX1-CUL1 inh
CC1CN(c2ccccc2)CCN1C(=O)CC1(c2ccccc2Cl)CC(=O)N(CCN(C)C)C1=O (centres undefined)	-2.5
O=C(CN1C(=O)c2ccccc2C1=O)Nc1ccc(I)cc1	-5.9
Cc1cn2c3c(=O)n(CCCO)c(=O)n(C)c3nc2n1C1CCCCC1	1.5
COC(=O)c1ccccc1-n1c(C)cc(/C=C2\C(=O)NC(=S)N(c3ccc(OC)cc3)C2=O)c1C	6.4
CCOC(=O)C1CCN(C2=NC(=O)/C(=C/c3cn(-c4ccccc4)nc3-c3cccs3)S2)CC1	2.7
CC1=C([N+](=O)[O-])CS(=O)(=O)/C1=C\c1ccco1	6.7
O=C(O)c1cc(C(F)(F)F)ccc1Sc1ccccc1	57.9*
C=CCc1cccc(/C=N\NC(=O)CSc2nc3ccccc3n2Cc2ccc(Cl)cc2)c1O	3.8
Cc1ccc(-n2nnc(C(=O)NC(C)C)c2-c2ccco2)cc1	-10.1
Oc1ccc(NCc2ccc(OCc3ccccc3)cc2)cc1	1.1
CCN(CC)c1ccc(/C=C2\C(=O)NC(=O)N(c3ccc(Br)c(C)c3)C2=O)cc1	-39.8
O=C(N/N=C/c1cccc(Cl)c1Cl)c1ccc(O)c(O)c1	54.8*
COC1(O)C(=O)c2ccccc2C(=O)C1(O)OC (centres undefined)	82.8*
O=C(NC1(C(Cl)(Cl)Cl)Oc2cc(Cl)c(Cl)cc2O1)Sc1ccccc1	49.4*
COc1cccc(N2C(=O)/C(=C/c3ccc(C(=O)O)cc3)SC2=S)c1	2.7
COc1cc(NS(=O)(=O)c2ccc(NS(=O)(=O)c3ccccc3)cc2)nc(OC)n1	-5.5
CC(NS(=O)(=O)c1ccc(CCC(=O)NC2CCCCC2)cc1)c1ccccc1 (centres undefined)	-3.6
CCOC(=O)c1ccc(NC(=O)CCCCCN2C(=O)/C(=C\c3ccc(Cl)cc3)SC2=S)cc1	-6.3
CN1N=C(c2cc(Cl)sc2Cl)CSC1=O	-10.2
O=C1C(Cl)=CC(=NS(=O)(=O)c2cccs2)c2ccccc21	41.4*
CN1C(=O)C(S(=O)C(C)(C)C)C(=O)c2ccccc21 (centres undefined)	-5.1
CNC(=S)Nc1ccc(C)cc1	3.9
COc1ccc(Br)cc1/C=C/C(=O)c1ccc(OS(C)(=O)=O)cc1	-0.3
Cc1cc(/C=C2/SC(=S)NC2=O)c(C)n1-c1ccccc1	2.3
C=CCc1ccccc1OCCSc1nnc(-c2ccc(NC(=O)c3ccccc3F)cc2)n1C	2.7
Cc1ccc(/C=C2\CCc3ccccc3C2=O)o1	-4.2
Cc1cc(OCC(=O)NNC(=S)NC(=O)c2ccccc2Br)cc(C)c1Cl	-2.7

Source: PubChem BioAssay
